Measurements as given in PubChem BioAssay (Tox21).
Results filed as inconclusive are left out. Activity calls are given as the source filed them. Unless noted, the call rests on the fitted dose curve; in most records, active means well fitted curve in the direction sought with a large enough effect in the repeat runs; inconclusive means weak or mixed curves; inactive means no such curve, though single readings can be large; an effect the other way counts as inactive or inconclusive.

Tests used:
[1] = target: Aryl hydrocarbon receptor (Homo sapiens) (UniProt P35869); assay: qHTS assay to identify small molecule that activate the aryl hydrocarbon receptor (AhR) signaling pathway (AID 743085);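 further: HG2L7.5c1 human HepG2 liver cells with stably integrated DRE-driven firefly reporter; series mostly up to about 70 µM; nearly all actives have a fitted effect of over 15% in size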
Sequence of Aryl hydrocarbon receptor (Homo sapiens) (P35869 whole entry, looked up): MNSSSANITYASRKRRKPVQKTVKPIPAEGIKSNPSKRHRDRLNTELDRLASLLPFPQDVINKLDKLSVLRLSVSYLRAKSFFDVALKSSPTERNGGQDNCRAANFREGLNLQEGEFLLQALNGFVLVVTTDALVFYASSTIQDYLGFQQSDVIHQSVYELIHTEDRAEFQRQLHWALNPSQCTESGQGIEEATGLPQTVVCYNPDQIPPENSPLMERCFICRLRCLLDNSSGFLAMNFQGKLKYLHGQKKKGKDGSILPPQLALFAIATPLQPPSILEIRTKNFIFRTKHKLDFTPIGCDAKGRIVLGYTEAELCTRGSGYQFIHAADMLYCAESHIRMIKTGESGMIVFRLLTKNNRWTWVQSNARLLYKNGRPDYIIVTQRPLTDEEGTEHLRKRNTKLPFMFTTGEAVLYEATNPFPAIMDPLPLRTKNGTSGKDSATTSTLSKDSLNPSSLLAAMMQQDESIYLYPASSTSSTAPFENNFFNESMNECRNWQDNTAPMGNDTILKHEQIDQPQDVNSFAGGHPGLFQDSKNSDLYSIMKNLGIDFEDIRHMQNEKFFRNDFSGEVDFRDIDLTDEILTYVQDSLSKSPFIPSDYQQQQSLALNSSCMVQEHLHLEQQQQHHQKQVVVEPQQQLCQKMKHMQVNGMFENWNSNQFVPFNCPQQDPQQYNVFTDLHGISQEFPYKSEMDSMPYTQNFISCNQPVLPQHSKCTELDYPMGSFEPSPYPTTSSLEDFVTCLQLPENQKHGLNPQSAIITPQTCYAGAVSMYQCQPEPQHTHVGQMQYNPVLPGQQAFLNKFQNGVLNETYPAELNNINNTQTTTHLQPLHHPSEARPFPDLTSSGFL
Summary of the method: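 Steps: seed HepG2-AhR-luc cells; allow 5 h at 37C; pin-transfer test compound or vehicle; incubate 24 h at 37C; add viability dye (30 min, 37C) and read fluorescence; add luciferase substrate (30 min, RT) and read luminescence.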

[2] = qHTS assay to identify small molecule that activate the aryl hydrocarbon receptor (AhR) signaling pathway - cell viability counter screen (AID 743086);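 further: HepG2 liver cells carrying the AhR DRE luciferase reporter; series mostly up to about 70 µM; nearly all actives have a fitted effect of over 45% in size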
Summary of the method: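 HepG2-AhR-luc (HG2L7.5c1) cells, 4000/well, were preincubated 5 h at 37C, exposed to compound in qHTS format for 24 hr at 37C, then given CellTiter-Fluor for 30 min; viability was read as fluorescence in the reporter wells.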

[3] = target: Peroxisome proliferator-activated receptor gamma (Homo sapiens) (UniProt P37231); assay: qHTS assay to identify small molecule agonists of the peroxisome proliferator-activated receptor gamma (PPARg) signaling pathway (AID 743094; active means well fitted activation curve with a large enough effect in the signal ratio in the repeat runs, not every such curve was filed as active; the % refers to the signal ratio)
Sequence of Peroxisome proliferator-activated receptor gamma (Homo sapiens) (P37231 whole entry, looked up): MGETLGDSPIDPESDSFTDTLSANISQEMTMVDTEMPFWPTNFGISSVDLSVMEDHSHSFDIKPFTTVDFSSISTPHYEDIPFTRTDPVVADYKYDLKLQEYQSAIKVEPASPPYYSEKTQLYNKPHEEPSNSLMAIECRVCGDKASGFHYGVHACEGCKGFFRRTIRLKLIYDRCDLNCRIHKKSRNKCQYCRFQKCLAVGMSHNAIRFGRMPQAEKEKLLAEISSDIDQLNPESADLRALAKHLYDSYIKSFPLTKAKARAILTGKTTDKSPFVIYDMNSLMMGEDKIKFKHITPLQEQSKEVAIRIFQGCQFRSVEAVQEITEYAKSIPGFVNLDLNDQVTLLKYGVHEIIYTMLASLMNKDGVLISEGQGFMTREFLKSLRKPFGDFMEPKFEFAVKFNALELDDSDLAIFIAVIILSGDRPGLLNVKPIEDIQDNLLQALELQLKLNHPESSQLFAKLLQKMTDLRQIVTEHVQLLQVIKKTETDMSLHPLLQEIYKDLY
Summary of the method: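 Agonist activity was taken from a beta-lactamase reporter (FRET substrate, 1 h at room temperature) in HEK293H cells carrying a PPARg UAS-bla construct. Compounds in DMSO were incubated 17 h at 37C after a 5 h cell pre-incubation.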

[4] = target: Peroxisome proliferator-activated receptor gamma (Homo sapiens) (UniProt P37231); assay: qHTS assay to identify small molecule antagonists of the peroxisome proliferator-activated receptor gamma (PPARg) signaling pathway (AID 743191; calls by dose curve; further: series mostly up to about 63 µM; nearly all actives have a fitted effect of over 30% in size)
Summary of the method: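 GeneBLAzer PPARg UAS-bla HEK293H cells carrying a UAS-driven beta-lactamase reporter were plated at 3000 cells/well, preincubated 5 h at 37C, then given compound for 17 h at 37C; LiveBLAzer B/G FRET substrate was read after 1 h at room temperature.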

[5] = qHTS assay to identify small molecule antagonists of the peroxisome proliferator-activated receptor gamma (PPARg) signaling pathway - cell viability counter screen (AID 743194); settings: Potency: co-treated with 50 nM rosiglitazone; further: nearly all actives have a fitted effect of over 55% in size
Summary of the method: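 PPARg-UAS-bla HEK293H cells were plated, rested 5 h at 37 C, then treated with compounds plus rosiglitazone (50 nM final) for 17 h at 37 C; viability was then read by CellTiter-Glo luminescence after 30 min at room temperature.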

[6] = qHTS assay for small molecule agonists of the antioxidant response element (ARE) signaling pathway (AID 743202; active means well fitted activation curve with a large enough effect in the signal ratio in the repeat runs, not every such curve was filed as active; the % refers to the signal ratio; further: potency means the concentration at half of the fitted maximal effect)
Summary of the method: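 Steps: seed ARE-bla HepG2 cells (2,000/well); incubate 5 h at 37 C; add compounds by pin tool; incubate 16 h at 37 C; add FRET substrate; read fluorescence after 2 h at RT.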

[7] = qHTS assay for small molecule agonists of the antioxidant response element (ARE) signaling pathway - cell viability counter screen (AID 743203; calls by dose curve; further: nearly all actives have a fitted effect of over 55% in size)
Summary of the method: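 Viability counter screen: CellTiter-Glo luminescence, read after 30 min at room temperature, in ARE-bla HepG2 wells. Compound exposure lasted 16 h at 37C/5% CO2, following a 5 h pre-incubation of the cells after plating.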

[8] = qHTS assay for small molecule activators of the heat shock response signaling pathway - cell viability counter screen (AID 743209); further: nearly all actives have a fitted effect of over 50% in size
Summary of the method: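 Cytotoxicity counter screen run in the same wells as the heat-shock bla reporter assay: HeLa HSE-bla cells, 5 h compound exposure at 37 C, viability read by CellTiter-Glo luminescence.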

[9] = qHTS assay for small molecule activators of the heat shock response signaling pathway (AID 743210; active means well fitted activation curve with a large enough effect in the signal ratio in the repeat runs, with a control signal flat, not every such curve was filed as active; the % refers to the signal ratio;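 further: HeLa cells with beta-lactamase reporter driven by heat shock elements; series mostly up to about 63 µM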)
Summary of the method: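 Activation of heat shock element-controlled beta-lactamase expression is measured in HeLa cells by LiveBLAzer FRET fluorescence, with compound exposure lasting 5 h at 37 C and substrate loading 2.5 h at room temperature.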

[10] = qHTS assay to identify small molecule agonists of the peroxisome proliferator-activated receptor delta (PPARd) signaling pathway - cell viability counter screen (AID 743211); further: nearly all actives have a fitted effect of over 55% in size
Summary of the method: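 Viability of GeneBLAzer PPARd UAS-bla HEK293H cells was assessed after 17 h compound incubation at 37C, using CellTiter-Glo reagent added after the reporter read and luminescence recorded 30 min later.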

[11] = qHTS assay to identify small molecule antagonists of the peroxisome proliferator-activated receptor delta (PPARd) signaling pathway - cell viability counter screen (AID 743213); further: nearly all actives have a fitted effect of over 50% in size
Summary of the method: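 HEK293H PPARd UAS-bla cells, 5 h pre-incubation, compound + L165041 300 nM final, 17 h 37 C; B/G FRET substrate 2 h RT; then CellTiter-Glo 30 min RT, luminescence.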

[12] = qHTS assay to identify small molecule agonists of the farnesoid-X-receptor (FXR) signaling pathway - cell viability counter screen (AID 743218); further: nearly all actives have a fitted effect of over 45% in size
Summary of the method: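 Viability counter screen in the same wells: CellTiter-Glo luminescence, 30 min room-temperature incubation, measured after the beta-lactamase read. Cells were GeneBLAzer FXR-UAS-bla HEK 293T, compound-treated 16 h at 37C.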

[13] = target: Vitamin D3 receptor (Homo sapiens) (UniProt P11473); assay: qHTS assay to identify small molecule antagonists of the vitamin D receptor (VDR) signaling pathway (AID 743223; active means well fitted inhibition curve with a large enough effect in the signal ratio in the repeat runs, not every such curve was filed as active; the % refers to the signal ratio)
Sequence of Vitamin D3 receptor (Homo sapiens) (P11473 whole entry, looked up): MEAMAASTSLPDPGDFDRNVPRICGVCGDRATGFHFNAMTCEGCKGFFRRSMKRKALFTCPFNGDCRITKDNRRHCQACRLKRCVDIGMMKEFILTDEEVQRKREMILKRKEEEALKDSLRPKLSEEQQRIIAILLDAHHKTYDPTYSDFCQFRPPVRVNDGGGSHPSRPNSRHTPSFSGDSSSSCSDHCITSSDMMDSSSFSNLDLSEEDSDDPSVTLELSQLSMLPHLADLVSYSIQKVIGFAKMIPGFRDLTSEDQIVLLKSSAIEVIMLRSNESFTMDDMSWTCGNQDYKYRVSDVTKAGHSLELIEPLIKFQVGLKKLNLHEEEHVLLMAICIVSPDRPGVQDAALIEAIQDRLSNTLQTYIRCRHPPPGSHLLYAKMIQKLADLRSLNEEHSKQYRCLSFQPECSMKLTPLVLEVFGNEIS
Summary of the method: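 Fluorescence from LiveBLAzer B/G FRET substrate, read after 2 h at room temperature, reflects beta-lactamase reporter activity in VDR-bla cells treated 16 h at 37C with compounds and agonist 1alpha,25-dihydroxyvitamin D3 (3 nM final).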

[14] = target: Bile acid receptor (Homo sapiens) (UniProt Q96RI1); assay: qHTS assay to identify small molecule antagonists of the farnesoid-X-receptor (FXR) signaling pathway (AID 743217; active means well fitted inhibition curve with a large enough effect in the signal ratio in the repeat runs, not every such curve was filed as active; the % refers to the signal ratio)
Sequence of Bile acid receptor (Homo sapiens) (Q96RI1 whole entry, looked up): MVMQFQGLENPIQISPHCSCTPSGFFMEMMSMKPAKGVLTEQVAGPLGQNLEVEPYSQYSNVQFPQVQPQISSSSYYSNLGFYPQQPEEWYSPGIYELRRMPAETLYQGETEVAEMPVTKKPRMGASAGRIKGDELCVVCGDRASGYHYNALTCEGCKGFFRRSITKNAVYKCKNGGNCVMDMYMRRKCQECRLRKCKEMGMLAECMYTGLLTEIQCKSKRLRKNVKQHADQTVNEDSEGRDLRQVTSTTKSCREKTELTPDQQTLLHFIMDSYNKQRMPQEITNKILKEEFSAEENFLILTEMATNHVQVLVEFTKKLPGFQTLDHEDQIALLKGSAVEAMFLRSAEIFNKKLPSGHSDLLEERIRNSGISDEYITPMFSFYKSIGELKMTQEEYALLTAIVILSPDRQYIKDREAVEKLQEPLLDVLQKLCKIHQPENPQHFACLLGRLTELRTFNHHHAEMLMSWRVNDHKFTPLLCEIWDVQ
Summary of the method: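 Antagonist mode: chenodeoxycholic acid at 50 uM final stimulates a UAS-driven beta-lactamase reporter in HEK 293T FXR-bla cells during 16 h, 37C compound exposure. Read-out is FRET substrate fluorescence after 2 h at room temperature.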

[15] = target: Bile acid receptor (Homo sapiens) (UniProt Q96RI1); assay: qHTS assay to identify small molecule agonists of the farnesoid-X-receptor (FXR) signaling pathway (AID 743220; active means well fitted activation curve with a large enough effect in the signal ratio in the repeat runs, not every such curve was filed as active; the % refers to the signal ratio)
Summary of the method: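 FXR-UAS-bla HEK 293T cells carrying a UAS-driven beta-lactamase reporter were plated for 5 h at 37C/5% CO2, then exposed to DMSO-dissolved Tox21 10K compounds for 16 h at 37C. A LiveBLAzer B/G FRET substrate was loaded for 2 h at room temperature before fluorescence reading.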

[16] = qHTS assay to identify small molecule antagonists of the farnesoid-X-receptor (FXR) signaling pathway - cell viability counter screen (AID 743221; active means well fitted cell-killing curve with a large enough effect in the repeat runs, not every such curve was filed as active; further: nearly all actives have a fitted effect of over 50% in size)
Summary of the method: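 Quantitative HTS of the Tox21 10K library run in parallel with the beta-lactamase reporter read. HEK 293T cells carrying a UAS-driven bla reporter got compound and 50 uM CDCA (final) for 16 h; ATP-based luminescence followed.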

[17] = target: Vitamin D3 receptor (Homo sapiens) (UniProt P11473); assay: qHTS assay to identify small molecule agonists of the vitamin D receptor (VDR) signaling pathway (AID 743222; calls by dose curve)
Summary of the method: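 Agonist mode, beta-lactamase reporter: fluorescence from LiveBLAzer B/G FRET substrate (2 h, room temperature) read after 16 h compound treatment at 37 C of VDR-bla cells, which were pre-incubated 4 h after seeding.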

[18] = qHTS assay to identify small molecule agonists of the vitamin D receptor (VDR) signaling pathway - cell viability counter screen (AID 743224); further: series mostly up to about 63 µM; nearly all actives have a fitted effect of over 50% in size
Summary of the method: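 Counter screen run in the same wells as the VDR-bla reporter assay: CellTiter-Glo luminescence, 30 min at room temperature, after 16 h compound treatment at 37C of cells pre-plated for 4 h.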

[19] = target: Peroxisome proliferator-activated receptor delta (Homo sapiens) (UniProt Q03181); assay: qHTS assay to identify small molecule agonists of the peroxisome proliferator-activated receptor delta (PPARd) signaling pathway (AID 743212; calls by dose curve)
Sequence of Peroxisome proliferator-activated receptor delta (Homo sapiens) (Q03181 whole entry, looked up): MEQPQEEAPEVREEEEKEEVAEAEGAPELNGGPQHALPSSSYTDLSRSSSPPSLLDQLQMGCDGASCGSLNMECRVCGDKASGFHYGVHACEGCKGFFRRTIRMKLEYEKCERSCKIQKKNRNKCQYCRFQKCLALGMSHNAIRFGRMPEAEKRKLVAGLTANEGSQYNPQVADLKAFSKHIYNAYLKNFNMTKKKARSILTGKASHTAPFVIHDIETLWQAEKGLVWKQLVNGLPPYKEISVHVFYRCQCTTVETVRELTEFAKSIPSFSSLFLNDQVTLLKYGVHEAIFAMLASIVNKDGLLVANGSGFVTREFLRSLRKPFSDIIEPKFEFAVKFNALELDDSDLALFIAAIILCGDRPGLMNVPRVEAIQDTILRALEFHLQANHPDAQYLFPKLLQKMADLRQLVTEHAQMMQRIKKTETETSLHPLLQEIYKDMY
Summary of the method: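 Cells expressing a UAS-driven beta-lactamase reporter (PPARd-bla HEK293H) were given test compounds after a 5 h settle and kept at 37 C. Reporter activity was then measured as FRET fluorescence using LiveBLAzer B/G substrate.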

[20] = target: Peroxisome proliferator-activated receptor delta (Homo sapiens) (UniProt Q03181); assay: qHTS assay to identify small molecule antagonists of the peroxisome proliferator-activated receptor delta (PPARd) signaling pathway (AID 743215; active means well fitted inhibition curve with a large enough effect in the signal ratio in the repeat runs, not every such curve was filed as active; the % refers to the signal ratio;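 further: cells stimulated with agonist L165041 at 300 nM final during compound exposure; series mostly up to about 62 µM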)
Summary of the method: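 Agonist L165041 (300 nM final) added with compound to PPARd-bla HEK293H UAS-bla reporter cells; 17 h incubation at 37 C. Read-out: LiveBLAzer FRET substrate, 2 h at room temperature, fluorescence intensity.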

Measured: Potency

CCC1(C2=NCCN2)Cc2ccccc2O1 (stereo not drawn)
not listed: [14] | [15] | [16] | [17] | [18] | [19] | [20]
inactive: all other assays above

COc1ccc(C(O)(c2cncnc2)C2CC2)cc1 (stereo not drawn)
not listed: [13] | [19] | [20]
inactive: all other assays above

C[C@H]1O[C@H](OC2[C@@H](O)[C@@H](O)C(O)[C@H](O)[C@H]2O)[C@@H](N)C[C@@H]1N=C(N)C(=O)O (stereo partly drawn)
not listed: [10] | [13] | [14] | [15] | [17]
inactive: all other assays above

NC(=S)c1c(Cl)cccc1Cl
not listed: [7] | [13] | [14] | [15] | [17]
inactive: all other assays above

CCCCC(CC)COC(=O)c1c(Br)c(Br)c(Br)c(Br)c1C(=O)OCC(CC)CCCC (stereo not drawn)
not listed: [16]
inactive: all other assays above

N#CC(C#N)=C(C#N)C#N
active: [6] 7.17 µM
not listed: [7] | [11] | [14] | [15]
inactive: all other assays above

CCC1(CCC(C)C)C(=O)NC(=O)NC1=O
not listed: [10] | [12] | [13] | [14] | [16] | [17]
inactive: all other assays above

CCc1cnc(C2=NC(C)(C(C)C)C(=O)N2)c(C(=O)O)c1 (stereo not drawn)
not listed: [10] | [14] | [15]
inactive: all other assays above

CCCCCBr
not listed: [11] | [14] | [15]
inactive: all other assays above
